Experimental data published in PubChem BioAssay (NCI).
This is part of a sample that, as a whole, favours compounds with a hit. Of some 83,000 tested, about 20% had one in any assay.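 Values shown are percent growth following 48 h exposure of cells in 96-well plates to a single concentration of compound; below 10 was considered active.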 Values without a mark were called inactive. The source made the active and inactive calls.

Assays:
Experiment in all cases: NCI-60 one-dose screen, 48 h (100 = growth as untreated, 0 = no growth, -100 = all killed)
Conditions in all cases: 10 µM unless noted
EKVX NSCLC = system: EKVX NSCLC
SN12C renal = system: SN12C renal
UO-31 renal = system: UO-31 renal
TK-10 renal = system: TK-10 renal
ACHN renal = system: ACHN renal
CAKI-1 renal = system: CAKI-1 renal
A498 renal = system: A498 renal
CCRF-CEM leukemia = system: CCRF-CEM leukemia
MOLT-4 leukemia = system: MOLT-4 leukemia
SR leukemia = system: SR leukemia
RPMI-8226 leukemia = system: RPMI-8226 leukemia
OVCAR-5 ovarian = system: OVCAR-5 ovarian
OVCAR-4 ovarian = system: OVCAR-4 ovarian
SK-OV-3 ovarian = system: SK-OV-3 ovarian
IGROV1 ovarian = system: IGROV1 ovarian
OVCAR-3 ovarian = system: OVCAR-3 ovarian
HS 578T breast = system: HS 578T breast
NCI/ADR-RES ovarian = system: NCI/ADR-RES ovarian
OVCAR-8 ovarian = system: OVCAR-8 ovarian

How did the growth (EKVX NSCLC) turn out when `CC/C=C/[C@@H]1C=C[C@@H]2CCC[C@H]2[C@@H]1CC[C@H](O)[C@H](C)N` was run?
The growth was 82.3%.

What about the growth (SN12C renal) of the same compound?
Its growth is 41.1%.

What about the growth (UO-31 renal) of the same compound?
The growth was -80% (active).

And the growth (TK-10 renal)?
The growth was 8.1% (active).

And the growth (ACHN renal)?
Its growth is -56.8% (active).

What about the growth (CAKI-1 renal) of the same compound?
Its growth is -50.6% (active).

What about the growth (A498 renal) of the same compound?
Its growth is 82.1%.

And the growth (CCRF-CEM leukemia)?
The growth was -44% (active).

What about the growth (MOLT-4 leukemia) of the same compound?
Its growth is -47.2% (active).

And the growth (SR leukemia)?
The growth was -40.1% (active).

What about the growth (RPMI-8226 leukemia) of the same compound?
Its growth is -50.2% (active).

What about the growth (OVCAR-5 ovarian) of the same compound?
Its growth is -29% (active).

What about the growth (OVCAR-4 ovarian) of the same compound?
Its growth is 32.8%.

And the growth (SK-OV-3 ovarian)?
The growth was -15.9% (active).

And the growth (IGROV1 ovarian)?
The growth was 1.42% (active).

And the growth (OVCAR-3 ovarian)?
The growth was -64.8% (active).

What about the growth (HS 578T breast) of the same compound?
The growth was -44.3% (active).

What about the growth (NCI/ADR-RES ovarian) of the same compound?
The growth was -33.4% (active).

What does the source list for `Cc1cnc(Nc2ccc(N3CCN(C)CC3)cc2)nc1Nc1ccc(Cl)c(NS(=O)(=O)C(C)(C)C)c1`?
growth (EKVX NSCLC): 32.5%; growth (SN12C renal): 34%; growth (ACHN renal): -4.72% (active); growth (CAKI-1 renal): 25%; growth (A498 renal): -85.4% (active); growth (CCRF-CEM leukemia): 34.2%; growth (SR leukemia): -3.93% (active); growth (RPMI-8226 leukemia): 5.58% (active); growth (OVCAR-8 ovarian): 21.7%; growth (OVCAR-5 ovarian): 19.9%; growth (OVCAR-4 ovarian): 27.9%; growth (IGROV1 ovarian): 6.84% (active); growth (OVCAR-3 ovarian): 9.51% (active); growth (HS 578T breast): -6.51% (active); growth (NCI/ADR-RES ovarian): 21%

With `CN1CCN(CCCOc2ccc3nc(Nc4cc(Cl)cc(Cl)c4)ccc3c2)CC1` as the compound, how does the growth (EKVX NSCLC) read?
Its growth is -21.5% (active).

And the growth (SN12C renal)?
Its growth is -17.7% (active).

And the growth (UO-31 renal)?
Its growth is -87.6% (active).

What about the growth (TK-10 renal) of the same compound?
The growth was -79.7% (active).

What about the growth (CAKI-1 renal) of the same compound?
The growth was -32.6% (active).

And the growth (A498 renal)?
Its growth is -18.6% (active).

What about the growth (CCRF-CEM leukemia) of the same compound?
Its growth is -52.5% (active).

What about the growth (MOLT-4 leukemia) of the same compound?
Its growth is -67.8% (active).

What about the growth (SR leukemia) of the same compound?
The growth was -54.8% (active).

And the growth (RPMI-8226 leukemia)?
Its growth is -35.1% (active).

And the growth (OVCAR-8 ovarian)?
Its growth is -47.3% (active).

And the growth (OVCAR-5 ovarian)?
The growth was -57.4% (active).

And the growth (OVCAR-4 ovarian)?
The growth was -23.9% (active).

And the growth (SK-OV-3 ovarian)?
Its growth is -59% (active).

And the growth (IGROV1 ovarian)?
Its growth is -46.8% (active).

And the growth (OVCAR-3 ovarian)?
Its growth is -80.5% (active).

And the growth (HS 578T breast)?
The growth was -34.7% (active).

And the growth (NCI/ADR-RES ovarian)?
The growth was -34.8% (active).

How did the growth (EKVX NSCLC) turn out when `CCc1c(C(=O)N[C@@H]2c3cc(Cl)ccc3CC[C@@H]2O)[nH]c(C)c1C(C)=O` was run?
Its growth is 76%.

What about the growth (UO-31 renal) of the same compound?
Its growth is 76.8%.

And the growth (TK-10 renal)?
Its growth is 87.4%.

What about the growth (ACHN renal) of the same compound?
Its growth is 77.6%.

And the growth (CAKI-1 renal)?
The growth was 71.5%.

And the growth (A498 renal)?
Its growth is 67.6%.

What about the growth (CCRF-CEM leukemia) of the same compound?
The growth was 85.2%.

What about the growth (MOLT-4 leukemia) of the same compound?
Its growth is 68.8%.

What about the growth (SR leukemia) of the same compound?
The growth was 52.5%.

And the growth (RPMI-8226 leukemia)?
The growth was 59.7%.

What about the growth (OVCAR-8 ovarian) of the same compound?
Its growth is 71.4%.

And the growth (OVCAR-5 ovarian)?
The growth was 97.9%.

What about the growth (OVCAR-4 ovarian) of the same compound?
The growth was 95.9%.

And the growth (SK-OV-3 ovarian)?
The growth was 74.4%.

And the growth (IGROV1 ovarian)?
Its growth is 59%.

What about the growth (OVCAR-3 ovarian) of the same compound?
Its growth is 81.8%.

What about the growth (HS 578T breast) of the same compound?
Its growth is 77.5%.

What about the growth (NCI/ADR-RES ovarian) of the same compound?
Its growth is 82.7%.

Which results are given for `CCNCCNc1cc(C2CCCC2)c(C#N)c2nc3ccccc3n12`?
growth (EKVX NSCLC): 38%; growth (SN12C renal): 46.3%; growth (UO-31 renal): -74.9% (active); growth (TK-10 renal): -24.7% (active); growth (ACHN renal): -34.7% (active); growth (CAKI-1 renal): 39.5%; growth (A498 renal): 75.4%; growth (CCRF-CEM leukemia): -8.07% (active); growth (SR leukemia): -4.31% (active); growth (RPMI-8226 leukemia): 1.72% (active); growth (OVCAR-8 ovarian): 28.6%; growth (OVCAR-5 ovarian): 71.2%; growth (OVCAR-4 ovarian): -13.5% (active); growth (SK-OV-3 ovarian): 40.5%; growth (IGROV1 ovarian): 43.7%; growth (OVCAR-3 ovarian): -82% (active); growth (HS 578T breast): -6.97% (active); growth (NCI/ADR-RES ovarian): 33.1%

With `Fc1ccc(Nc2ccc3cc(OCCCN4CCOCC4)ccc3n2)cc1F` as the compound, how does the growth (EKVX NSCLC) read?
The growth was 61.2%.

What about the growth (SN12C renal) of the same compound?
The growth was 68.4%.

What about the growth (UO-31 renal) of the same compound?
Its growth is 19.5%.

And the growth (TK-10 renal)?
The growth was 66.6%.

And the growth (CAKI-1 renal)?
Its growth is 70.7%.

What about the growth (A498 renal) of the same compound?
The growth was 36.8%.

What about the growth (CCRF-CEM leukemia) of the same compound?
The growth was 75.4%.

What about the growth (MOLT-4 leukemia) of the same compound?
Its growth is 61.9%.

What about the growth (SR leukemia) of the same compound?
Its growth is 8.16% (active).

What about the growth (RPMI-8226 leukemia) of the same compound?
Its growth is 49.5%.

What about the growth (OVCAR-8 ovarian) of the same compound?
The growth was 66.8%.

What about the growth (OVCAR-5 ovarian) of the same compound?
Its growth is 56.8%.

And the growth (OVCAR-4 ovarian)?
The growth was 49.4%.

And the growth (IGROV1 ovarian)?
The growth was 72.8%.

And the growth (OVCAR-3 ovarian)?
The growth was 68.1%.

What about the growth (HS 578T breast) of the same compound?
The growth was 40.6%.

What about the growth (NCI/ADR-RES ovarian) of the same compound?
The growth was 59.8%.

Which results are given for `CC(C)(C)N1CC(OC(N)=O)C1`?
growth (EKVX NSCLC): 90.2%; growth (SN12C renal): 100%; growth (UO-31 renal): 85.5%; growth (TK-10 renal): 94.8%; growth (ACHN renal): 106%; growth (CAKI-1 renal): 41%; growth (A498 renal): 105%; growth (MOLT-4 leukemia): 133%; growth (SR leukemia): 128%; growth (OVCAR-8 ovarian): 84.9%; growth (OVCAR-5 ovarian): 110%; growth (OVCAR-4 ovarian): 101%; growth (SK-OV-3 ovarian): 113%; growth (IGROV1 ovarian): 110%; growth (OVCAR-3 ovarian): 120%; growth (HS 578T breast): 116%; growth (NCI/ADR-RES ovarian): 117%

Which growth (EKVX NSCLC) does the source give for `CNC(=O)c1cc(Oc2ccc3nc(NC(=O)Nc4cc(C(F)(F)F)cc(C(F)(F)F)c4)sc3c2)ccn1` here?
The growth was -18.7% (active).

And the growth (SN12C renal)?
The growth was -18.7% (active).

And the growth (UO-31 renal)?
The growth was -69.9% (active).

What about the growth (ACHN renal) of the same compound?
Its growth is -52.9% (active).

What about the growth (CAKI-1 renal) of the same compound?
Its growth is -17.6% (active).

And the growth (A498 renal)?
The growth was -58.8% (active).

What about the growth (CCRF-CEM leukemia) of the same compound?
The growth was 7.33% (active).

And the growth (MOLT-4 leukemia)?
Its growth is 0.825% (active).

And the growth (SR leukemia)?
The growth was -27.6% (active).

What about the growth (RPMI-8226 leukemia) of the same compound?
The growth was -14.1% (active).

What about the growth (OVCAR-8 ovarian) of the same compound?
The growth was -68.2% (active).

And the growth (OVCAR-5 ovarian)?
Its growth is -26.1% (active).

And the growth (OVCAR-4 ovarian)?
Its growth is -77.2% (active).

What about the growth (SK-OV-3 ovarian) of the same compound?
Its growth is -58% (active).

And the growth (IGROV1 ovarian)?
The growth was -48.5% (active).

What about the growth (OVCAR-3 ovarian) of the same compound?
Its growth is -76.5% (active).

And the growth (HS 578T breast)?
Its growth is -20.4% (active).

And the growth (NCI/ADR-RES ovarian)?
Its growth is -38.2% (active).

`O=C1CSC(c2ccccc2O)N1c1nnc(Cn2cnnc2)o1` (centres undefined) was tested. Which growth (EKVX NSCLC) did it give?
Its growth is 81.8%.

And the growth (ACHN renal)?
The growth was 89.4%.

What about the growth (CAKI-1 renal) of the same compound?
The growth was 71.3%.

What about the growth (A498 renal) of the same compound?
Its growth is 106%.

And the growth (CCRF-CEM leukemia)?
Its growth is 23%.

And the growth (MOLT-4 leukemia)?
The growth was 61.5%.

And the growth (SR leukemia)?
Its growth is 72.4%.

What about the growth (RPMI-8226 leukemia) of the same compound?
The growth was 71.1%.

And the growth (OVCAR-5 ovarian)?
Its growth is 78.1%.

And the growth (OVCAR-4 ovarian)?
Its growth is 86.4%.

What about the growth (SK-OV-3 ovarian) of the same compound?
The growth was 88.3%.

What about the growth (IGROV1 ovarian) of the same compound?
Its growth is 73.9%.

And the growth (OVCAR-3 ovarian)?
The growth was 91.2%.

And the growth (HS 578T breast)?
The growth was 88.1%.

And the growth (NCI/ADR-RES ovarian)?
The growth was 68.9%.
